# Assay outcomes as filed in PubChem BioAssay.
# D1 ag: activates the human D1 dopamine receptor. HEK293 T-REx D1 cells, calcium flux, agonist mode. activation, % at 2 µM. 1% of 360,000 active. AID 504660; further: 0% is about no effect
# Target sequence (P21728 whole entry, looked up): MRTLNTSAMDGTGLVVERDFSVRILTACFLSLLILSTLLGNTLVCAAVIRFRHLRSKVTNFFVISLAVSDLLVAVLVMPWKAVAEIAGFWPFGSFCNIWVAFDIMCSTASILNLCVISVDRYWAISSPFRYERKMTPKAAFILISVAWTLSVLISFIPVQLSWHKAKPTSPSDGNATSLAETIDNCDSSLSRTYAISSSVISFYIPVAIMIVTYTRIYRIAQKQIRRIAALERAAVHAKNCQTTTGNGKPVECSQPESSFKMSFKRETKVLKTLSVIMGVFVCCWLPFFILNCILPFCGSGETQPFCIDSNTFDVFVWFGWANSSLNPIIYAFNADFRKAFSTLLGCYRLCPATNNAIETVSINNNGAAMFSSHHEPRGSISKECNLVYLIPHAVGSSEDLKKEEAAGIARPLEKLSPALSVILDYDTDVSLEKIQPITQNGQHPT
#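 Tetracycline-induced HEK293 TREx D1 cells, force-coupled to calcium signalling, were dye-loaded with a no-wash calcium kit. Compound was pin-added after a 10 s baseline. Fluorescence was read kinetically at 1 cycle/s for 180 s, with calcium rises flagged as agonism.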
# D1 potentiator: potentiators of human D1 dopamine receptor | P21728 | HEK293 TREx D1 cells, calcium flux, dopamine EC20 potentiation | potentiation, % at 10 µM | 0.036% of 360,000 active | AID 504651; in the data active means potentiation above about 30%; further: 0% is about no effect
# D1 antag: blocks dopamine activation of the human D1 receptor | 3.2% of 360,000 active | AID 504652 | activity change, negative = inhibition, % at 10 µM | P21728 | HEK293 TREx D1 cells, calcium flux, dopamine EC80; active compounds read low; in the data active means activity change below about -30%; further: on the % scale 0 is the no-effect control and ±100 the full control effect
#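 Tetracycline-induced HEK293 Trex D1 cells, force-coupled to calcium, dye-loaded; compounds added and read 180 s, then EC80 dopamine added and calcium flux tracked kinetically another 180 s.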
# TRHR enhancer: allosterically enhances the human TRH receptor | 0.66% of 360,000 active | TRHR cells, fluo-8 calcium fluorescence, EC20 TRH enhancement | AID 493056 | enhancement, % at 2 µM; in the data active means enhancement above about 30%; further: 0% is about no effect
#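 Enhancer read-out: after compound pinning and an initial kinetic agonist-mode read, an EC20 of TRH (10 nM final) was injected and fluo-8 calcium signal (Ex 480/Em 530) followed at 1 s/cycle for 100 cycles in TRHR-expressing cells.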
# TRHR agonist: agonists of human TRH receptor | 0.18% of 360,000 active | activation, % at 2 µM | TRHR cells, calcium flux fluo-8, FDSS agonist mode | P34981; further: 0% is about no effect
#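 Read-out: compound-evoked intracellular calcium rise in TRHR cells, fluo-8 dye, kinetic FDSS fluorescence at 1 s/cycle following a 10-cycle baseline. Cells cultured overnight before dye loading (30 min–1.5 h, RT).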
# * marks the source's active call; other numbers are inactive results; · = not tested or not shown. Sampled rows, rich in hits. Any-hit rate of the full collection: about 4.6%. Unless noted, no stated cut-off is given here; in the data, active means activation above about 30%; inactive means the rest.
SMILES,D1 ag,D1 potentiator,D1 antag,TRHR enhancer,TRHR agonist
Cc1ccc2onc(CC(=O)Nc3cc(F)ccc3F)c2c1,-1,-3,-81*,-6,0
O=C(NC1CC1)c1c[nH]c2ccc(S(=O)(=O)Nc3cccc(C(F)(F)F)c3)cc2c1=O,3,6,1,40*,1
COc1cccc(NC(=O)c2sc3nc(C)c(C(=O)Nc4ccc(C)cc4C)c(-c4sccc4C)c3c2N)c1,3,-3,0,-1,4
Cc1cc(Br)ccc1SCC(=O)OCC(=O)N1CCN(C(=O)c2ccco2)CC1,34*,-4,-1,-2,0
O=C(O)C(c1ccccc1)N1C(=O)/C(=C\c2ccc(O)c(O)c2)SC1=S (centres undefined),23,1,-3,-3,32*
CCOc1ccc(CC(=O)NCCc2sc3nc(-c4ccc(F)cc4)nn3c2C)cc1,4,-3,·,43*,0
CSc1ccccc1C(=O)NCCOc1cccc(C)c1,3,-4,-50*,-6,0
CCc1ccc2occ(CC(=O)Nc3c(C(=O)c4ccccc4)oc4ccccc34)c2c1,14,-1,-7,4,-1
COc1cccc(NC(=O)Cn2c(=O)n(CCC(=O)NCc3ccccc3OC)c(=O)c3ccccc32)c1,5,0,-2,-11,-2
Cc1ccc(CNC(=O)c2nc(SCc3ccc(F)cc3)ncc2Cl)cc1,21,2,4,42*,4
COc1ccccc1CNC(=O)c1ccc2c(c1)N(Cc1cc(C)ccc1C)C(=O)c1ccccc1S2,4,-1,-38*,-1,1
CC(C)(C)OC(=O)N1CCC(c2c(C(=O)NC3CCN(Cc4ccccc4)CC3)cnn2-c2cccc(F)c2)CC1,7,-2,-2,24,0
N=c1c2c(-c3ccccc3)c(-c3ccccc3)n(Cc3ccco3)c2ncn1CCCn1ccnc1,14,-2,16,5,1
Cc1onc(-c2ccccc2)c1C(=O)N/N=C/c1ccccc1OC(C)C,4,-4,-31*,-6,0
COc1cc(/C=C/C(=O)OCC(=O)c2ccc3c(c2)NC(=O)CO3)ccc1OC(F)F,5,·,-9,0,0
O=C(NNC(=O)c1ccccc1Cl)c1csc(N2CCOCC2)n1,5,-1,14,-4,0
CCOC(=O)c1c(NC(=O)CCCOc2ccccc2C)sc2c1CCC(C)C2 (centres undefined),2,-1,-1,33*,0
O=C(Cn1nc(C(F)(F)F)c2c1CCC2)Nc1ccc(Cl)cc1,12,-5,-9,-7,2
COc1ccc(C(=O)N2CCC(C(=O)NCc3ccccn3)CC2)cc1,4,-12,-31*,6,0
COc1ccc(C2N(C(C)=O)CCCN2S(=O)(=O)c2ccc(C)cc2)cc1 (centres undefined),0,-7,1,-1,0
COc1ccc(OC)c(NC(=O)COc2coc(CN3CCc4ccccc43)cc2=O)c1,7,-10,-36*,4,-1
CCOc1ccc(NC(=O)COc2ccc(-n3cnnn3)cc2)cc1,-1,-4,-13,1,0
CCOC(=O)c1cccc(NC(=O)C(C)n2c(C)c3cnn(-c4ccccc4)c(=O)c3c2C)c1 (centres undefined),21,-1,10,0,4
CCc1ccc(CNC(=O)CN2C(=O)c3cccnc3Oc3ccc(C)cc32)cc1,-1,-2,16,3,-1
CCOc1ccc(Sc2cc(C(=O)NCCCOC)c3ccccc3n2)cc1,-3,4,4,-7,-1
SMILES,D1 ag,D1 potentiator,D1 antag,TRHR enhancer,TRHR agonist
COc1ccc(NC(=O)c2ccco2)cc1NC(=O)c1ccc(OC(C)C)cc1,3,-7,-11,43*,-1
C=CCNC(=O)c1onc(CSc2ccc(Cl)cc2)c1C(=O)O,0,0,6,18,0
Cc1ccccc1NC(=O)c1cccc2c(=O)c3c([nH]c12)CCCC3,17,-1,-6,3,1
Cc1csc(SCC(=O)Nc2ccc(C)c(F)c2)n1,1,3,-39*,-3,-1
COc1ccc(Nc2nc(-c3sc(C)nc3C)cs2)c(OC)c1,2,-18,-43*,-8,-2
CN=c1scc(-c2ccc(OC)cc2)n1/N=C(\C)c1cccnc1,12,-8,-55*,-6,-1
O=C(COc1cccc2c1CCN(Cc1ccccc1F)C2=O)N1CCOCC1,0,-4,-16,-16,0
COCc1cc(C)nc(SCC(=O)Nc2ccc3c(c2)OCCO3)c1C#N,7,-5,-31*,-5,-1
CC1CCN(S(=O)(=O)c2ccc3c(c2)oc(=O)n3CC(=O)N2CCc3ccccc3C2)CC1,0,·,-65*,-4,0
Cc1ccccc1OCC(=O)N1N=C(C(F)(F)F)CC1(O)C(C)(C)C (centres undefined),59*,5,15,1,0
CC(=Nc1ccc(C)cc1)c1sc2ccccc2c1O,61*,-8,-22,-6,19
CNC(=O)N(O)C1N(/N=C/c2ccc(N(C)C)cc2)C(=S)SC1(C)C (centres undefined),2,-4,-13,-8,0
Cc1ccc(NC(=S)N(CCN(C)C)Cc2cccs2)cc1,4,-8,-36*,-1,0
O=C(Nc1nccc(-c2cccs2)n1)c1ccccc1Cl,-2,-4,-38*,14,-1
Cc1ccc2c(c1)N(C(=O)N1CCC(C(=O)NCc3cccc(Br)c3)CC1)CCO2,0,-1,-10,-6,0
O=C(Nc1c(Cl)cccc1Cl)c1cc(-c2cccc(O)c2)on1,47*,0,-50*,3,-1
CCOc1ccc(N(C)S(=O)(=O)c2ccc3[nH]cc(C(=O)NCc4ccccc4)c(=O)c3c2)cc1,1,-2,-11,37*,0
C#CC(C)(CC)NC(=O)Cn1nnc(-c2ccc(OCc3ccccc3F)cc2)n1 (centres undefined),4,-5,1,-2,1
COc1ccc(NC(=O)C2Cc3ccccc3CN2S(=O)(=O)c2ccccc2)cc1OC (centres undefined),1,0,-59*,-3,-1
Cc1cc(C)cc(NC(=O)c2cccc(C(=O)Nc3cc(C)cc(C)c3)c2)c1,0,0,3,2,0
COC(=O)c1ccc(-c2noc(CN(C)CCC3CCCCO3)n2)cc1 (centres undefined),4,-7,-61*,-8,1
CCOc1cc(CNc2ccc(S(N)(=O)=O)cc2)cc(Cl)c1OC,2,2,-9,6,0
COc1ccc(-c2cc(C(=O)Nc3cc(C(F)(F)F)ccc3Cl)no2)cc1,0,0,-15,2,1
